This is part of a sample that, as a whole, favours compounds with a hit. Of some 79,000 tested, about 15% had one in any assay. Activity calls are given as the source filed them. Cut-off read from the data, not from the text of the source: active = growth inhibition above about 70%; inactive = the rest.
Assays:
[1] = NCI Yeast Anticancer Drug Screen. Data for the rad52 strain (AID 147);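 note: 0% = growth of vehicle-treated control cultures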; conditions: S. cerevisiae rad52 mutant growth inhibition, hits give high values
Method in brief: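 Here a repair-compromised yeast strain receives each compound; its growth is then quantified and normalised to vehicle-only controls.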

[2] = NCI Yeast Anticancer Drug Screen. Data for the wt1 strain (AID 149);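 note: 0% = growth of vehicle-treated wt1 cultures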; conditions: S. cerevisiae wt1 strain (SPY 50644) growth inhibition, hits give high values
Method in brief: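 Growth inhibition read against vehicle controls after compound exposure of the wt1 yeast strain.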

[3] = NCI Yeast Anticancer Drug Screen. Data for the rad50EPP+ strain (AID 151);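 note: 0% = growth of vehicle-treated control cultures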; conditions: S. cerevisiae rad50 mutant strain, hits give high values
Method in brief: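 Read-out is yeast growth inhibition relative to vehicle; cells used were the rad50EPP+ strain.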

[4] = NCI Yeast Anticancer Drug Screen. Data for the mgt1 strain (AID 153); conditions: S. cerevisiae mgt1 mutant growth inhibition, hits give high values
Method in brief: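 Measured: inhibition of mgt1 yeast growth by compound, normalized to vehicle-treated cultures.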

[5] = NCI Yeast Anticancer Drug Screen. Data for the rad50 strain (AID 155);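 note: 0% = growth of vehicle-only cultures of the same strain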; conditions: S. cerevisiae rad50 strain growth inhibition, hits give high values
Method in brief: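 Readout: growth inhibition relative to vehicle-treated cultures. Compound exposure was carried out in a genetically defined yeast strain deficient in DNA damage repair.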

[6] = NCI Yeast Anticancer Drug Screen. Data for the mec2-1 strain (AID 157); conditions: S. cerevisiae mec2-1 strain, hits give high values
Method in brief: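 Using mec2-1 yeast: add compound, measure growth, express inhibition versus vehicle-treated cultures.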

[7] = NCI Yeast Anticancer Drug Screen. Data for the rad14 strain (AID 159);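 note: 0% = growth of vehicle-treated control cultures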; conditions: S. cerevisiae rad14 strain growth inhibition, hits give high values
Method in brief: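 Growth inhibition vs vehicle controls; genetically altered yeast strain (DNA damage repair defect) treated with test compounds.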

[8] = NCI Yeast Anticancer Drug Screen. Data for the sgs1 mgt1 strain (AID 161);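 note: 0% = growth of cultures given vehicle only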; conditions: S. cerevisiae sgs1 mgt1 strain, hits give high values
Method in brief: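 Compounds are added to genetically altered yeast, and growth is compared with cultures given vehicle alone to give percent inhibition.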

[9] = NCI Yeast Anticancer Drug Screen. Data for the CLN2oe strain (AID 163);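 note: 0% = growth of vehicle-only control cultures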; conditions: S. cerevisiae CLN2oe strain, hits give high values
Method in brief: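 Whole-cell yeast growth assay. A strain engineered for altered cell-cycle control received compound, and inhibition relative to vehicle-treated cultures was recorded.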

[10] = NCI Yeast Anticancer Drug Screen. Data for the cln2 rad14 strain (AID 165);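 note: 0% = growth equal to vehicle treated cultures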; conditions: S. cerevisiae cln2 rad14 strain, hits give high values
Method in brief: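 Yeast strain cln2 rad14, bearing defects in cell cycle control and DNA repair, serves as the test system; values reflect growth inhibition compared with vehicle.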

[11] = NCI Yeast Anticancer Drug Screen. Data for the wt2 strain (AID 169);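 note: 0% = growth of vehicle-treated yeast cultures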; conditions: S. cerevisiae wt2 strain growth inhibition, hits give high values
Method in brief: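 Treated yeast vs. vehicle-treated yeast: growth inhibition determined.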

[12] = NCI Yeast Anticancer Drug Screen. Data for the mlh1 strain (AID 171);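 note: 0% = growth of vehicle-treated control cultures of the same strain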; conditions: S. cerevisiae mlh1 strain growth inhibition, hits give high values
Method in brief: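 A yeast strain with a defined genetic lesion serves as the test organism. Cultures receive compound or vehicle, and growth is measured.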

[13] = NCI Yeast Anticancer Drug Screen. Data for the sgs1 strain (AID 173);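 note: 0% = growth of vehicle-only control cultures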; conditions: S. cerevisiae sgs1 mutant, hits give high values
Method in brief: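 A genetically defined yeast mutant is incubated with the test compound, and its growth is compared to that of the same strain given vehicle.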

[14] = NCI Yeast Anticancer Drug Screen. Data for the mlh1 rad18 strain (AID 175); conditions: S. cerevisiae mlh1 rad18 strain growth inhibition, hits give high values
Method in brief: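 Steps: expose repair-defective yeast to compound; measure growth; express inhibition against vehicle-treated controls.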

[15] = NCI Yeast Anticancer Drug Screen. Data for the rad18 strain (AID 177); conditions: S. cerevisiae rad18 mutant growth inhibition, hits give high values
Method in brief: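 Measured value is growth inhibition of a yeast strain bearing a DNA repair alteration, referenced to vehicle-treated cells.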

[16] = NCI Yeast Anticancer Drug Screen. Data for the bub3 strain (AID 167); conditions: S. cerevisiae bub3 mutant strain, hits give high values
Method in brief: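 Readout: yeast growth inhibition, expressed relative to vehicle-only wells. The test organism is a mutant strain from a panel with lesions in DNA repair or checkpoint genes.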

[17] = at 5.0 µM (retest, dose inferred, filed as 0.5)
[18] = at 50.0 µM (retest, dose inferred, filed as 5.0)

Measured: growth inhibition

CCN(CC)CCCNc1ccc([N+](=O)[O-])c2nc3ccc(OC)cc3c(NCCCN(CC)CC)c12
inactive: [1]; at 1.2 µM 15% | [1]; at 3.7 µM 6% | [1]; at 11.0 µM 9% | [1]; at 33.0 µM 11% | [1]; at 100.0 µM 19% | [2]; at 1.2 µM -81% | [2]; at 3.7 µM 0% | [2]; at 11.0 µM -2% | [2]; at 33.0 µM -2% | [2]; at 100.0 µM 0% | [3]; at 1.2 µM 0% | [3]; at 3.7 µM 3% | [3]; at 11.0 µM 4% | [3]; at 33.0 µM 9% | [3]; at 100.0 µM 13% | [4]; at 1.2 µM 2% | [4]; at 3.7 µM 2% | [4]; at 11.0 µM 3% | [4]; at 33.0 µM 1% | [4]; at 100.0 µM 1% | [5]; at 1.2 µM -2% | [5]; at 3.7 µM -1% | [5]; [17] 23% | [5]; at 11.0 µM -1% | [5]; at 33.0 µM 4% | [5]; [18] 18% | [5]; at 50.0 µM 66.5% | [5]; at 100.0 µM 9% | [6]; at 1.2 µM -1% | [6]; at 3.7 µM 2% | [6]; [17] 6% | [6]; at 11.0 µM -2% | [6]; at 33.0 µM 1% | [6]; [18] 26% | [6]; at 50.0 µM 5.05% | [6]; at 100.0 µM 1% | [7]; at 1.2 µM -1% | [7]; at 3.7 µM 0% | [7]; at 11.0 µM -1% | [7]; at 33.0 µM 0% | [7]; at 100.0 µM 1% | [8]; [17] -8% | [8]; [18] 20% | [8]; at 50.0 µM 13% | [9]; at 1.2 µM -10% | [9]; at 3.7 µM -9% | [9]; at 11.0 µM -4% | [9]; at 33.0 µM -6% | [9]; at 100.0 µM -2% | [10]; [17] 43% | [10]; [18] 57% | [10]; at 50.0 µM 24.8% | [11]; at 1.2 µM -2% | [11]; at 3.7 µM 0% | [11]; at 11.0 µM 1% | [11]; at 33.0 µM -1% | [11]; at 100.0 µM 0% | [12]; at 1.2 µM 0% | [12]; at 3.7 µM -2% | [12]; at 11.0 µM 0% | [12]; at 33.0 µM -2% | [12]; at 100.0 µM -1% | [13]; at 1.2 µM 2% | [13]; at 3.7 µM 5% | [13]; at 11.0 µM 2% | [13]; at 33.0 µM 1% | [13]; at 100.0 µM 1% | [14]; [17] 13% | [14]; [18] 37% | [14]; at 50.0 µM 0.2% | [15]; at 1.2 µM 0% | [15]; at 3.7 µM 0% | [15]; at 11.0 µM 6% | [15]; at 33.0 µM 4% | [15]; at 100.0 µM 7%

CC(=O)O/N=C1C=C/C(=C(/C#N)c2ccccc2)C=C/1C
active: [1]; at 33.0 µM 99% | [1]; at 100.0 µM 96% | [2]; at 33.0 µM 99% | [2]; at 100.0 µM 97% | [3]; at 3.7 µM 81% | [3]; at 11.0 µM 95% | [3]; at 33.0 µM 97% | [3]; at 100.0 µM 94% | [4]; at 11.0 µM 75% | [4]; at 33.0 µM 99% | [4]; at 100.0 µM 96% | [5]; at 33.0 µM 98% | [5]; [18] 98% | [5]; at 50.0 µM 99.5% | [5]; at 100.0 µM 94% | [6]; at 33.0 µM 99% | [6]; [18] 98% | [6]; at 50.0 µM 99.5% | [6]; at 100.0 µM 96% | [7]; at 33.0 µM 99% | [7]; at 100.0 µM 96% | [8]; [17] 77% | [8]; [18] 99% | [8]; at 50.0 µM 99.2% | [10]; [18] 98% | [10]; at 50.0 µM 99% | [16]; at 33.0 µM 99% | [16]; [18] 99% | [16]; at 50.0 µM 99.5% | [16]; at 100.0 µM 91% | [11]; at 33.0 µM 99% | [11]; at 100.0 µM 96% | [12]; at 33.0 µM 99% | [12]; at 100.0 µM 95% | [13]; at 11.0 µM 94% | [13]; at 33.0 µM 99% | [13]; at 100.0 µM 95% | [14]; [18] 98% | [14]; at 50.0 µM 98.8% | [15]; at 33.0 µM 99% | [15]; at 100.0 µM 95%
inactive: [1]; at 1.2 µM 6% | [1]; at 3.7 µM 15% | [1]; at 11.0 µM 63% | [2]; at 1.2 µM 3% | [2]; at 3.7 µM 5% | [2]; at 11.0 µM 24% | [3]; at 1.2 µM 43% | [4]; at 1.2 µM 2% | [4]; at 3.7 µM 6% | [5]; at 1.2 µM 5% | [5]; at 3.7 µM 10% | [5]; [17] 41% | [5]; at 11.0 µM 37% | [6]; at 1.2 µM -1% | [6]; at 3.7 µM 4% | [6]; [17] 16% | [6]; at 11.0 µM 19% | [7]; at 1.2 µM 1% | [7]; at 3.7 µM 7% | [7]; at 11.0 µM 25% | [10]; [17] 4% | [16]; at 1.2 µM -8% | [16]; at 3.7 µM -11% | [16]; [17] 0% | [16]; at 11.0 µM 4% | [11]; at 1.2 µM 2% | [11]; at 3.7 µM 7% | [11]; at 11.0 µM 65% | [12]; at 1.2 µM 3% | [12]; at 3.7 µM 8% | [12]; at 11.0 µM 53% | [13]; at 1.2 µM 21% | [13]; at 3.7 µM 54% | [14]; [17] 49% | [15]; at 1.2 µM 12% | [15]; at 3.7 µM 26% | [15]; at 11.0 µM 56%

NC(=O)NC1C(c2ccccc2)=C1c1ccccc1
active: [1]; at 11.0 µM 71% | [1]; at 33.0 µM 94% | [1]; at 100.0 µM 95% | [3]; at 1.2 µM 74% | [3]; at 3.7 µM 73% | [3]; at 11.0 µM 89% | [3]; at 33.0 µM 96% | [3]; at 100.0 µM 95% | [5]; at 3.7 µM 70% | [5]; at 11.0 µM 84% | [5]; at 33.0 µM 93% | [5]; [18] 79% | [5]; at 50.0 µM 92% | [5]; at 100.0 µM 95% | [7]; at 11.0 µM 73% | [7]; at 33.0 µM 97% | [7]; at 100.0 µM 97%
inactive: [1]; at 1.2 µM 37% | [1]; at 3.7 µM 58% | [2]; at 1.2 µM -2% | [2]; at 3.7 µM 12% | [2]; at 11.0 µM 26% | [2]; at 33.0 µM 26% | [2]; at 100.0 µM 27% | [5]; at 1.2 µM 61% | [5]; [17] -19% | [6]; at 1.2 µM 0% | [6]; at 3.7 µM -1% | [6]; [17] -50% | [6]; at 11.0 µM 6% | [6]; at 33.0 µM 5% | [6]; [18] -36% | [6]; at 50.0 µM 13.2% | [6]; at 100.0 µM 27% | [7]; at 1.2 µM 51% | [7]; at 3.7 µM 58% | [8]; [17] -45% | [8]; [18] -10% | [8]; at 50.0 µM 17.4% | [9]; at 1.2 µM -3% | [9]; at 3.7 µM -3% | [9]; at 11.0 µM -3% | [9]; at 33.0 µM -5% | [9]; at 100.0 µM 30% | [10]; [17] -18% | [10]; [18] 62% | [10]; at 50.0 µM 38% | [16]; at 1.2 µM -1% | [16]; at 3.7 µM -6% | [16]; [17] -73% | [16]; at 11.0 µM -4% | [16]; at 33.0 µM -14% | [16]; [18] -68% | [16]; at 50.0 µM -28.7% | [16]; at 100.0 µM -10% | [11]; at 1.2 µM 13% | [11]; at 3.7 µM 20% | [11]; at 11.0 µM 45% | [11]; at 33.0 µM 53% | [11]; at 100.0 µM 48%

Source: PubChem BioAssay (NCI)
